Reference: PubChem BioAssay (NCATS)
Inconclusive results are not listed. A call without a number means that no potency is given here. The source made the active and inactive calls. Calls come from the whole dose curve; as a rule, active = well fitted inhibition curve with a large enough effect; inconclusive = small, poorly fitted or top-dose-only effect; inactive = flat fitted curve, though single readings scatter.

Test: High Content Imaging Cell-Based qHTS for Inhibitors of the mTORC1 Signaling Pathway in MEF (Tsc2-/-, p53-/-) Cells (AID 2666);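 note: percent of cells scored positive for phospho-rpS6 Ser235/236 immunostaining by imaging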
Details: series mostly up to 38.3 µM
Source text: NIH Molecular Libraries Probe Production Centers Network [MLPCN]
NIH Chemical Genomics Center [NCGC]
Assay Submitter (PI): Blenis, John; Hoffman, Greg; Harvard University
NCGC Assay Overview: Thee mammalian target of rapamycin (mTOR) is an intracellular serine/threonine kinase Aberrant regulation of mTOR signaling plays a causative role in a number of human diseases, including cancer, benign tumors such as lymphangioleiomyomatosis (LAM) and Tuberous Sclerosis Complex (TSC), and metabolic diseases such as diabetes and obesity. This project aims to identify inhibitors of ribosomal protein S6 (rpS6) phosphorylation. The phosphorylation of rpS6 is a key event downstream of mTOR activation. The assay uses a phospho-specific antibody of phospho-rpS6 to detect inhibitors of mTOR activation. Mutations in the Tsc1 and Tsc2 genes are the underlying genetic lesions responsible for TSC, causing constitutive activation of the mTORC1 pathway and leading to profound effects on cell metabolism. Aberrant metabolism in cancer has recently received significant attention as a target to develop therapeutic agents in the treatment of cancer1. As Tsc2-/- cells have lost the ability to respond to energy and growth factor deprivation, these cells are unable to properly down regulate cellular biosynthetic processes in response to metabolic stress, and are thus extremely sensitive to glucose deprivation-induced death.2 A central goal of this project is to explore the unique cell survival and metabolic properties of cells with Tsc1 or Tsc2 by screening for compounds that selectively target the Tsc2-/- MEFs by screening both Tsc2-/- and WT MEF cell lines. We hope to better understand these aspects of TSC physiology in order to exploit them for therapeutic benefit.
NCGC IN Cell Assay Protocol:
For quantitative high throughput analysis of mTORC1 signaling, we developed a cell-based assay for immuno-fluorescence based detection of rpS6 phosphorylation on the Acumen Explorer that will be used a platform for the primary small molecule screen. Mouse embryonic fibroblasts (MEFs) are cultured in 1536-well plates using DMEM + 10% FBS. Twenty-four hrs after plating, test compounds (solubilized in DMSO) are delivered and incubated with the cells for 24 hrs at 37 degree Celsius. Following the incubation, media with compound is aspirated and the cells are fixed in 4% paraformaldehyde (PFA) containing PBS + 0.2% TX-100. Next, PFA is aspirated, cells are washed two times with PBS plus 0.2% TX-100 and the cells are blocked for 1 hr at room temperature (blocking buffer: LiCOR Blocking Buffer plus 0.2% TX-100). This is followed by aspiration and staining with Alexa-488 conjugated-phospho-rpS6 Ser235/236 antibody for 2 hours at room temperature (Cell Signaling Technology # 4803, 1:50 dilution in blocking buffer). Cells are washed two times with PBS plus 0.2% TX-100, and stained with 10 uM propidium iodide (PI) for 20-25 minutes for cell number measurement (1:500 dilution of Hoescht staining is also added for IN Cell imaging). Active wells which are selected (based on Acumen results) are imaged on the IN Cell 1000 (GE Healthcare) using the D360/40X and HQ480/40X excitation filters for the Hoechst and Alexa-488 cytoplasmic stains, respectively. The fluorescence emission filters used were HQ460/40M and HQ535/50M for the Hoechst and Alexa-488 cytoplasmic stains, respectively. The normalized phospho-S6 staining is calculated as the ratio of […] for the single concentration rapamycin control ([…] nM) and DMSO columns. […] Inhibition of the pathway is defined based on the normalized phospho-S6 intensity in rapamycin treated cells. Each treatment is reported as the % positive cells in the well, where thresholds are defined by selecting wells with the highest and lowest signal and differentiating between the % non-active and % active populations. […]

SMILES | Potency
NS(=O)(=O)c1cc2c(cc1Cl)NCNS2(=O)=O | inactive
CCC1(C)CC(=O)NC1=O (stereo not given) | inactive
CN(C)CCOC(c1ccccc1)c1ccccc1 | inactive
COc1ccccc1OCC(O)CN1CCN(CC(=O)Nc2c(C)cccc2C)CC1 (stereo not given) | inactive
CCOC(=O)c1ncn2c1CN(C)C(=O)c1cc(F)ccc1-2 | inactive
CC(C)Cc1ccc(C(C)C(=O)O)cc1 (stereo not given) | inactive
Cn1c(=O)c2c(ncn2C)n(C)c1=O | inactive
NCCc1cnc[nH]1 | inactive
O=C(Nc1ccc([N+](=O)[O-])cc1Cl)c1cc(Cl)ccc1O | inactive
CCc1cccc2c3c([nH]c12)C(CC)(CC(=O)O)OCC3 (stereo not given) | inactive
Cc1cc(C(C)(C)C)cc(C)c1CC1=NCCN1 | inactive
Nc1nc2c(ncn2COC(CO)CO)c(=O)[nH]1 | inactive
O=c1c(O)c(-c2ccc(O)c(O)c2)oc2cc(O)cc(O)c12 | inactive
CC#C[C@]1(O)CC[C@H]2[C@@H]3CCC4=CC(=O)CCC4=C3[C@@H](c3ccc(N(C)C)cc3)C[C@@]21C | inactive
CN(C)CCC=C1c2ccccc2C=Cc2ccccc21 | inactive
Cc1ccc(C(=O)Nc2ccc(S(=O)(=O)O)c3cc(S(=O)(=O)O)cc(S(=O)(=O)O)c23)cc1NC(=O)c1cccc(NC(=O)Nc2cccc(C(=O)Nc3cc(C(=O)Nc4ccc(S(=O)(=O)O)c5cc(S(=O)(=O)O)cc(S(=O)(=O)O)c45)ccc3C)c2)c1 | inactive
O=C(CCCN1CCC(O)(c2ccc(Cl)cc2)CC1)c1ccc(F)cc1 | inactive
CCOC(=O)Nc1ccc(NCc2ccc(F)cc2)nc1N | inactive
O=C(c1ccc(OCCN2CCCCC2)cc1)c1c(-c2ccc(O)cc2)sc2cc(O)ccc12 | inactive
Cc1cc(C(C)(C)C)c(O)c(C)c1CC1=NCCN1 | inactive

SMILES | Potency
CN1C(C(=O)Nc2ccccn2)=C(O)c2ccccc2S1(=O)=O | inactive
CC[N+](CC)(CC)CCOc1cccc(OCC[N+](CC)(CC)CC)c1OCC[N+](CC)(CC)CC | inactive
CCCCc1oc2ccccc2c1C(=O)c1cc(I)c(OCCN(CC)CC)c(I)c1 | inactive
COc1ccc2[nH]cc(CCNC(C)=O)c2c1 | inactive
COc1cc2c(c(OC)c1OC)-c1ccc(OC)c(=O)cc1[C@@H](NC(C)=O)CC2 | inactive
CN1CCN(C2=Nc3cc(Cl)ccc3Nc3ccccc32)CC1 | inactive
CC(CCc1ccc(O)cc1)NCCc1ccc(O)c(O)c1 (stereo not given) | inactive
CN(Cc1cnc2nc(N)nc(N)c2n1)c1ccc(C(=O)N[C@@H](CCC(=O)O)C(=O)O)cc1 | inactive
O=C(C1CCCCC1)N1CC(=O)N2CCc3ccccc3C2C1 (stereo not given) | inactive
NC(CO)C(=O)NNCc1ccc(O)c(O)c1O (stereo not given) | inactive
Clc1ccc(C(c2ccccc2Cl)C(Cl)Cl)cc1 (stereo not given) | inactive
Cc1cn([C@H]2C=C[C@@H](CO)O2)c(=O)[nH]c1=O | inactive
COc1nc(C)nc(Cl)c1NC1=NCCN1 | inactive
Clc1ccc2nsnc2c1NC1=NCCN1 | inactive
CN1CCC(=C2c3ccccc3CC(=O)c3sccc32)CC1 | inactive
CC(C)NCC(O)c1ccc(O)c(O)c1 (stereo not given) | inactive
O=C1c2c(O)ccc(O)c2C(=O)c2c(NCCNCCO)ccc(NCCNCCO)c21 | inactive
CCC1(c2ccccc2)C(=O)NCNC1=O | inactive
CS(=O)(=O)Nc1ccc([N+](=O)[O-])cc1Oc1ccccc1 | inactive
O=C1N(c2ccccc2)c2ccccc2C1(Cc1ccncc1)Cc1ccncc1 | inactive
